In article PMC6753376:

Target: CCT7 (UniProt Q99832)
Experiment: cross-linking mass spectrometry
Settings: lysate

CCT7, sequence (Q99832 whole entry): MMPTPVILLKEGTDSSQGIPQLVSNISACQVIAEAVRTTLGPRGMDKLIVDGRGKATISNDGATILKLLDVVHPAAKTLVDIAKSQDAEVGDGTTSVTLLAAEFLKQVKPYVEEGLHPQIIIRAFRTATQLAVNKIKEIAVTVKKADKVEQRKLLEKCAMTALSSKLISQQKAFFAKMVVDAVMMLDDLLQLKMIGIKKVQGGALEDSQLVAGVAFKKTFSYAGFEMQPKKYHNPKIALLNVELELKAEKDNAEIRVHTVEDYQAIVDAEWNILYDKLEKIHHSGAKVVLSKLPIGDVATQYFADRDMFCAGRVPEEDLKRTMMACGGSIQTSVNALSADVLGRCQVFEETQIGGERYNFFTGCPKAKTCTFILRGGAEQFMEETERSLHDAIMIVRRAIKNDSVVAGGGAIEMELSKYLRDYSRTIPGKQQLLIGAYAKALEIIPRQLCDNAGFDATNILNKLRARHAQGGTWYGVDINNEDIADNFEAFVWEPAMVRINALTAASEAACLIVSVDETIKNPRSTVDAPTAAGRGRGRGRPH
CCT8, P50990, sequence (P50990 whole entry): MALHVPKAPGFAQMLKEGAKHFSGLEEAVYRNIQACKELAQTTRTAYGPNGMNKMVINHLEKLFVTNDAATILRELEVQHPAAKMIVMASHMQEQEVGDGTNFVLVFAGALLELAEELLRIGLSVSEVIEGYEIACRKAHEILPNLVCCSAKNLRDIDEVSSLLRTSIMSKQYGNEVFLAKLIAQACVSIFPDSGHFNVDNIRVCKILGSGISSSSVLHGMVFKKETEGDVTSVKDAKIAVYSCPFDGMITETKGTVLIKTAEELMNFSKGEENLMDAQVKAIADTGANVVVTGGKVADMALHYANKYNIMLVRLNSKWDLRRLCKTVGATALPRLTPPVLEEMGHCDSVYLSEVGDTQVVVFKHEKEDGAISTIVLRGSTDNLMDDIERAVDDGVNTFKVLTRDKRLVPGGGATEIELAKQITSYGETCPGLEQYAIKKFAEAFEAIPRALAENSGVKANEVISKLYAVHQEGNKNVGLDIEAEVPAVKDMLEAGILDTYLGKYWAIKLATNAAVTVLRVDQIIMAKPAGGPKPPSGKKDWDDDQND
USO1, O60763, sequence (O60763 whole entry): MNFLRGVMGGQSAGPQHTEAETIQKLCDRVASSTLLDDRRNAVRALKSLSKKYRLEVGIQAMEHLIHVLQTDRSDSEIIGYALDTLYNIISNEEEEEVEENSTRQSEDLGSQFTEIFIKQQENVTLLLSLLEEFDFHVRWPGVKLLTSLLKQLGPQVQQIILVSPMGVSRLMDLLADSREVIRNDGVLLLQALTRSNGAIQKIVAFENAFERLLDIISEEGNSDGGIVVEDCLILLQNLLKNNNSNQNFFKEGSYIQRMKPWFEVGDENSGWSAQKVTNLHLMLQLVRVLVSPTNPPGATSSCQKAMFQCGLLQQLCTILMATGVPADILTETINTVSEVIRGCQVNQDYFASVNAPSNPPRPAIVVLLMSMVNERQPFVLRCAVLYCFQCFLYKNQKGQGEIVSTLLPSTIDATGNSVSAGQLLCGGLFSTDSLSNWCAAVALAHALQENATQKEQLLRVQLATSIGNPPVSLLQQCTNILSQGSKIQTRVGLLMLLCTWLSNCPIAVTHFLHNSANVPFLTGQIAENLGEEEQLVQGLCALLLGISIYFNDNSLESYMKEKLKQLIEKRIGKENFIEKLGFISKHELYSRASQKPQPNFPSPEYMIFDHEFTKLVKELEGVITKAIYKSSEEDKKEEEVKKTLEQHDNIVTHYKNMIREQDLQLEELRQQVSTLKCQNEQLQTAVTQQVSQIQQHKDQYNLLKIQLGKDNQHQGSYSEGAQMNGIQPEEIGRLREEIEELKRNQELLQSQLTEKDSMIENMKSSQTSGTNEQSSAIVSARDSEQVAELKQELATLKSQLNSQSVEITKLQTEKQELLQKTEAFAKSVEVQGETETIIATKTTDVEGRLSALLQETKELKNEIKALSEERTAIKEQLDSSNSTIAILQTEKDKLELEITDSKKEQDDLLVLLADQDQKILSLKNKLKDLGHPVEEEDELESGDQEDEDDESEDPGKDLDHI
CCT5, P48643, sequence (P48643 whole entry): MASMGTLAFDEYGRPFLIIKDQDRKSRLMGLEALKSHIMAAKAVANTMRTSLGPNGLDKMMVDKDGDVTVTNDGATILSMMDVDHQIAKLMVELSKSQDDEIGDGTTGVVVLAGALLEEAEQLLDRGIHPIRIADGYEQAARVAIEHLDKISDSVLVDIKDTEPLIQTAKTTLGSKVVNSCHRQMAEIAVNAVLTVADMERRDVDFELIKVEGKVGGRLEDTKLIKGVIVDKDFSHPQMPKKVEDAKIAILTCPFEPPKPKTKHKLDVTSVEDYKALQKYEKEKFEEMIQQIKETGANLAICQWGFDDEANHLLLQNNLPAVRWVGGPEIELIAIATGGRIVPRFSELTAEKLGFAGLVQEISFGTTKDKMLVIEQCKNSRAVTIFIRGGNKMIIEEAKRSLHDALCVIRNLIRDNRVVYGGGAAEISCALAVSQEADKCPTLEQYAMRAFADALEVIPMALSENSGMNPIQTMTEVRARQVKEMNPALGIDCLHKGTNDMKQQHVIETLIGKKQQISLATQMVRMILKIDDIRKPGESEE

Row | Substance | cross-linked residues
1 | CCT5, P48643 | K89 - K55
2 | CCT8, P50990 | K270 - K236
3 | USO1, O60763 | S164 - S329
